Whole data set: some 3,600 compounds, median “viability index relative to DMSO control” near 0.81, cut for the lowest 2% near 0.13. For the sample, the lowest values were picked, then their nearest neighbours and some compounds at random.
Each compound was assayed on Plasmodium falciparum NF54 stage V gametocytes (assay: viability index relative to DMSO control (fraction); higher = less gametocyte killing). Conditions: 1.25 µM, incubation time: 72 h.
In the case of CC(=O)N(C1=C(N(C)C)C(=O)c2ccccc2C1=O)c1ccc(Cl)c(Cl)c1, the viability index was 0.257.
With CCOC(=O)c1oc2cc(O)c(CC)cc2c(=O)c1-c1ccc2c(c1)OCO2 the viability index was 1.09.
In the case of CCOC(=O)c1c(NC(=O)CSc2nnc(CNC(=O)c3ccc(C)c(C)c3)n2C2CCCCC2)sc2c1CCC2, the viability index was 0.784.
In the case of c1ccc2c(c1)[nH]c1c(NCCN3CCCCC3)ncnc12, the viability index was 1.09.
Work on COc1cc(Nc2cncc(-c3ccncc3)n2)cc(OC)c1OC yielded a viability index of 0.524.
With CC(=O)N(C1=C(N(C)C)C(=O)c2ccccc2C1=O)c1cc(C)cc(C)c1 the viability index was 0.0811.
With Oc1cccc(Nc2nc(NCc3ccco3)c3ccccc3n2)c1 the viability index was 0.595.
With O=C(CN(CCN1CCOCC1)S(=O)(=O)c1ccccn1)N1CCN(C(c2ccccc2)c2ccccc2)CC1 the viability index was 0.637.
With O=C(CC1OC(=O)c2ccccc21)c1ccc(Cl)cc1 (stereo not given) the viability index was 0.496.
With Cc1cc([N+](=O)[O-])ccc1-c1ccc(C(=O)Nc2ccc(-c3nc4ccccc4[nH]3)cc2)o1 the viability index was 0.622.
CCN(CC)c1ccc(C=NNC(=O)c2ccc(Nc3nc(-c4ccccc4)cs3)cc2)c(O)c1 gave a viability index of 0.675.
CC(=O)N(C1=C(N2CCOCC2)C(=O)c2ccccc2C1=O)c1ccc(F)c(F)c1 gave a viability index of 0.0694.
Compound Cc1cc(I)ccc1N1C(=O)C2C3c4ccccc4C(CO)(c4ccccc43)C2C1=O (stereo not given) has a viability index of 1.06.
CC(C)(C)NC(=S)NN=CC=NNC(=S)NC(C)(C)C showed a viability index of 0.299.
With CCN(CC)c1ccc(N=Cc2ccc(Sc3nc4ccccc4s3)o2)cc1 the viability index was 1.17.
With COc1cccc(OC)c1C(=O)Oc1cccc2ccc(C)nc12 the viability index was 0.706.
N#CC(=Cc1ccc(Sc2ccccc2)o1)c1nc2ccccc2[nH]1 was tested, and the viability index was 0.776.
In the case of CC(=O)NC1=NN(C(C)=O)C(c2ccc(Br)cc2)S1 (stereo not given), the viability index was 0.944.
In the case of CCN1CCN(c2cc(C)c3cc(NC(=O)c4cncc(Br)c4)ccc3n2)CC1, the viability index was 0.801.
For O=C(O)CCNc1ccccc1[N+](=O)[O-], the viability index was 0.971.
In the case of CC(=O)N(C1=C(N(C)C)C(=O)c2ccccc2C1=O)c1cccc(Cl)c1, the viability index was 0.
NC1=NC(c2ccccc2)N(c2ccccc2)C(N)=N1 (stereo not given) gave a viability index of 1.12.
Work on c1ccc2c(c1)ccc1cc3cccc[n+]3cc12 yielded a viability index of 0.0821.
In the case of O=C(c1cc2n(n1)C(C(F)(F)F)CC(c1ccc3c(c1)OCO3)N2)N1CCN(C(c2ccccc2)c2ccccc2)CC1 (stereo not given), the viability index was 0.682.
With Cc1c2ccccc2cc(Cc2ccccc2)[n+]1C the viability index was 0.76.
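Note: Saponin-lysis sexual stage assay in serum-free medium: MitoTracker Red CMXRos staining plus saponin, high-content imaging, particle count per well divided by plate mean of DMSO wells.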
